This note sets out measurements from PMC5540273 (PLoS ONE, 2017).
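Further: kd values determined as follow-up on hits from a single-replicate KINOMEscan panel screen.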

The subject of one experiment is PIK3C2B.
For `Fc1ccc(-c2nc3n(c2-c2ccncc2)CCS3)cc1` [GI98581], the equilibrium dissociation constant (Kd) (commonly the equilibrium constant for the complex coming apart) is more than 10000 nM. Compound `COc1ccc(Nc2nccc(NCCNC(=O)Nc3cc(C)ccc3C)n2)cc1` [GSK1379899] displayed an equilibrium dissociation constant (Kd) of more than 10000 nM. On the same count and under the same terms, with `COc1cccc(NC(=O)Nc2ccc(C)c(-c3ccc(C(=O)Nc4ccncc4)cc3)c2)c1` [GSK1398474] the figure was more than 10000 nM; with `CNCc1ccc2nc(NC(=O)c3ccc(C(C)(C)C)cc3)cn2c1`, more than 10000 nM.

A further experiment deals with PIK3CA.
`Fc1ccc(-c2nc3n(c2-c2ccncc2)CCS3)cc1` [GI98581] displayed a dissociation constant Kd of more than 10000 nM. In turn, `COc1ccc(Nc2nccc(NCCNC(=O)Nc3cc(C)ccc3C)n2)cc1` [GSK1379899] registered a dissociation constant Kd of more than 10000 nM. Turning to `COc1cccc(NC(=O)Nc2ccc(C)c(-c3ccc(C(=O)Nc4ccncc4)cc3)c2)c1` [GSK1398474], the dissociation constant (Kd) was more than 10000 nM. With `CNCc1ccc2nc(NC(=O)c3ccc(C(C)(C)C)cc3)cn2c1`, the dissociation constant Kd was more than 10000 nM.

In another experiment the test system is PIK3CB.
The compound `Cc1c(Cn2c(C)c(C)n3c(=O)cc(N4CCOCC4)nc23)cccc1C(F)(F)F` [GSK2328680] had a Kd of 16 nM. Same read-out and setting: the figure for `O=c1cc(N2CCOCC2)nc2n(Cc3ccccc3F)ccn12` [GSK2297428] is 180 nM; for `Cc1c(Cn2c3ccccc3n3c(=O)cc(N4CCOCC4)nc23)cccc1C(F)(F)F` [GSK2306394] it is 680 nM.

Consider `CCn1c(-c2c(N)noc2C)nc2cnccc21` [SB-737856], for which the dissociation constant (Kd) was more than 10000 nM. The same measure, in the same setting: the figure for `O=c1cc(N2CCOCC2)nc2n(Cc3cccc(Cl)c3Cl)c3ccccc3n12` [GSK2299009] is 860 nM; for `Cc1ccccc1Cn1ccn2c(=O)cc(N3CCOCC3)nc12` [GSK2269905] it is 27 nM; for `O=C1NC(=O)C(c2ccc(Cl)cc2)=C1Nc1cccc(Cl)c1` [SB-317651] it is 160 nM.
